The source made the active and inactive calls.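 The calls were made as follows, unless noted: active = inhibition of the reporter signal at or above 50%; inactive = inhibition below 50%.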
How the values were obtained:
[1] = inhibitors of TNFa-induced NFkB p65 translocation, primary screen, imaging, HUVEC, MLSMR starter and 10KST1 sets (AID 438;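 active = inhibition above 20% together with a positive visual image hit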;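 also: compound added about 3h40 before a 20 min TNFalpha stimulation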;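 as to inhibition: signal is the nuclear over cytoplasmic p65 intensity ratio per well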); conditions: HUVEC TNFa-induced p65 nuclear translocation; cell count: measured here: nuclei count (cytotoxicity indicator), at 2.08 µM; inhibition: at 2 µM, stronger effect = higher value, 0% TNFa-plus-vehicle, 100% no-TNFa wells
[2] = inhibitors of mutant huntingtin aggregation, primary screen, imaging, exon1htt(103Q)mCFP cells, high-content imaging (AID 483;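 active = visual image review flags a hit and inhibition of aggregation exceeds 20%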;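 also: compound exposure lasted 3 days before fixation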;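 as to nuclei count: percent of the per-plate median nuclei count of sample wells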); conditions: exon1htt(103Q)mCFP cell line, aggregate imaging, at 2 µM; inhibition of aggregation: stronger effect = higher value; nuclei count: measured here: cell count, toxicity
[3] = inhibitors of E-selectin induction by TNFa, primary screen, imaging, HUVEC, immunofluorescence, MLSMR starter and 10KST1 sets (AID 487;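 active = visually confirmed hit in the image check and inhibition above 20%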;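 as to inhibition: signal is fraction of cell area covered by stained E-selectin grains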;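 as to nuclei count: 100% = median nuclei count of all wells on the same plate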); conditions: HUVEC TNFalpha-induced E-selectin immunofluorescence imaging, at 2 µM; inhibition: stronger effect = higher value; nuclei count: measured here: cell number, toxicity
[4] = target: Voltage-gated potassium channel subunit beta-2 (Rattus norvegicus) (UniProt P62483); experiment: KvBeta enzyme negative modulators, primary screen, biochemical, NADPH fluorescence (AID 622;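 active = fluorescence slope higher than the sample average by over 3 SD, cut at about -0.22 in these data, passing the limit was not always enough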;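 also: slope of raw intensity against log time taken from 70 to 1610 s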); conditions: recombinant KvBeta, 4-cyanobenzaldehyde reduction, at 10 µM, stronger effect = higher value
Sequence of Voltage-gated potassium channel subunit beta-2 (Rattus norvegicus) (P62483 whole entry, looked up): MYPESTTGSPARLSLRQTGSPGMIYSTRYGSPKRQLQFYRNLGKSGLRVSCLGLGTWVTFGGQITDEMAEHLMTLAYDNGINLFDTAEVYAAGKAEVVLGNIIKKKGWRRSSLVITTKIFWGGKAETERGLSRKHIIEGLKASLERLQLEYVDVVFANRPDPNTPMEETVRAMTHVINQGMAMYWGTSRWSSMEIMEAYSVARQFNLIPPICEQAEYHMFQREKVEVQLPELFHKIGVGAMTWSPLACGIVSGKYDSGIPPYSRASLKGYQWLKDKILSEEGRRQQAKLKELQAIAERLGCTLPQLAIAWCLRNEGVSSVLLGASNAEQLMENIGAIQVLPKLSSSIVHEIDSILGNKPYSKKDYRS

[5] = target: Voltage-gated potassium channel subunit beta-2 (Rattus norvegicus) (UniProt P62483); experiment: KvBeta positive modulators, primary screen, biochemical, NADPH fluorescence (AID 623;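 active = NADPH fluorescence slope more negative than the mean of all samples by about 3 SD, 99.7% confidence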;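 also: fluorescence intensity change per second fitted from 20 to 320 s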); conditions: Recombinant KvBeta, NADPH fluorescence decrease slope, 10 min; at 10 µM; stronger effect = lower value
[6] = target: Alpha-2C adrenergic receptor (Homo sapiens) (UniProt P18825); experiment: modulators of alpha2C/GIRK thallium flux, primary screen, cell-based, HEK293 alpha2C/GIRK1/2 (AID 624;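 active = fluorescence slope after compound addition differing from the mean of all screened samples at 99.7% confidence, in either direction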;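 also: slope of fluorescence ratio to pre-addition baseline per second over 15 to 24 s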); conditions: thallium flux BTC fluorescence, at 10 µM, actives lie on both sides
Sequence of Alpha-2C adrenergic receptor (Homo sapiens) (P18825 whole entry, looked up): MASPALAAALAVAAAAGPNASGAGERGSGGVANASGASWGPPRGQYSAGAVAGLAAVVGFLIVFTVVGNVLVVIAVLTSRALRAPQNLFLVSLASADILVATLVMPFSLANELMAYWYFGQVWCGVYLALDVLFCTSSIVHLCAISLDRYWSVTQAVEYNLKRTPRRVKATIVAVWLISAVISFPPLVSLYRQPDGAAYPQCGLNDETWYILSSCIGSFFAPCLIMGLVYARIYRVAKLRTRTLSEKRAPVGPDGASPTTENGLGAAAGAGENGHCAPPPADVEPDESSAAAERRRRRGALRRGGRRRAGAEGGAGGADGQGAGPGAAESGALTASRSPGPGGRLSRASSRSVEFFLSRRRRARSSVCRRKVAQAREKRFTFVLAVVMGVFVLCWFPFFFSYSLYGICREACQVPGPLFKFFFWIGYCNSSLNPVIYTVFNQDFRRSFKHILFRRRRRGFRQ

[7] = inhibitors of Sendai virus-induced IRF3 signaling, primary screen, TLR/RLR signaling modifier project, cell-based, Sendai virus stimulus, luciferase, 10K MLSCN set (AID 602276;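 active = inhibition at or above 50% at 10 µM; inactive = inhibition below 50%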;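 also: firefly luciferase from ISG56 promoter only with Renilla not read in this screen; 0% = Sendai virus plus DMSO and 100% = medium plus DMSO without virus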); conditions: HEK293 RL24 IRF3 luciferase reporter, at 10 µM, stronger effect = higher value
[8] = inhibitors of poly I:C-induced TLR3 signaling, primary screen, cell-based, poly I:C stimulus, luciferase, 10K MLSCN set (AID 602277); conditions: HEK293-TLR3 RL24 IRF3 luciferase reporter, at 10 µM, stronger effect = higher value

Row | Compound | cell count [1] | inhibition [1] | inhibition of aggregation [2] | nuclei count [2] [%] | inhibition [3] | nuclei count [3] [%] | fluorescence slope [4] | NADPH fluorescence slope [5] | slope [6] | inhibition [7] | inhibition [8]
1 | CCOC(=O)c1c(NC(=O)COC(=O)c2c(C)noc2C)sc2c1CCC2 | 231 | 7.8% (inactive) | 29.9% (inactive) | 103 | -101% (inactive) | 109 | -0.472 (inactive) | -1.1e-05 (inactive) | 0.0054 (inactive) | 14.6% (inactive) | 21.3% (inactive)
2 | COc1ccc(N2C(=O)CCC(C(=O)N3CCCCC3)C2c2ccc(OC)c(OC)c2)cc1 (centres undefined) | 164 | -1.9% (inactive) | 21.6% (inactive) | 96.5 | -17.5% (inactive) | 97 | -0.412 (inactive) | 5.3e-05 (inactive) | 0.00625 (inactive) | 12.8% (inactive) | 21.7% (inactive)
3 | CCOC(=O)c1c(C)oc2c1c1c(c3ccccc32)OCN(Cc2cccnc2)C1 | 499 | -2.1% (inactive) | 8.8% (inactive) | 100 | -8.4% (inactive) | 104 | -0.367 (inactive) | 1.6e-05 (inactive) | 0.00433 (inactive) | -1.25% (inactive) | 15.3% (inactive)
4 | O=C(CSc1nnnn1-c1ccccc1Cl)Nc1ccc2c(c1)OCCO2 | 660 | -3.4% (inactive) | 3.2% (inactive) | 107 | -55% (inactive) | 118 | -0.548 (inactive) | -5.9e-05 (inactive) | 0.00706 (inactive) | 15.2% (inactive) | 30.5% (inactive)
5 | c1ccc(CCn2nnnc2C(c2cccs2)N2CCOCC2)cc1 (centres undefined) | 675 | -8.6% (inactive) | -16% (inactive) | 124 | -74.9% (inactive) | 106 | -0.488 (inactive) | -0.000173 (inactive) | 0.00462 (inactive) | 4.38% (inactive) | 17.4% (inactive)
6 | CCC(C)(C(=O)NC1CCCCC1)N(Cc1ccco1)C(=O)c1cnccn1 (centres undefined) | 471 | 0.3% (inactive) | 16.1% (inactive) | 89.9 | -23.4% (inactive) | 110 | -0.376 (inactive) | -4.2e-05 (inactive) | 0.00684 (inactive) | 10.7% (inactive) | 27.6% (inactive)
7 | c1ccc(C2(Cn3ccc4ccccc43)OCCO2)cc1 | 311 | -13% (inactive) | -6% (inactive) | 109 | -115% (inactive) | 123 | -0.482 (inactive) | 2.6e-06 (inactive) | 0.00648 (inactive) | 4.02% (inactive) | 12% (inactive)
8 | CCCC(=O)Nc1nnc(CC(=O)OCC)s1 | 799 | -7.3% (inactive) | 11% (inactive) | 95.6 | -35.4% (inactive) | 113 | -0.614 (inactive) | 1.3e-05 (inactive) | 0.00516 (inactive) | -5.88% (inactive) | 15.8% (inactive)
9 | CCCCc1ccc(NC(=O)N[C@H](C(=O)O)C(C)C)cc1 | 388 | -19.8% (inactive) | -0.3% (inactive) | 89.1 | -26.2% (inactive) | 84.1 | -0.481 (inactive) | 1.8e-05 (inactive) | 0.00552 (inactive) | -0.498% (inactive) | -7.11% (inactive)

From PubChem BioAssay
